Results with a measured potency or affinity are listed apart. Active and inactive are the calls of the source.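 How the source made its calls: active means fitted half-maximal concentration for ATP signal loss at most twice the top valid dose; inconclusive means flat curve between -70 and -30%, or an invalid fit; inactive means flat within ±30%, wrong direction, or potency past limit.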

The assay in a line: HepG2 cell cytotoxicity, dose response, cytotoxicity control, cherry-picks, set 5 (AID 1053118). To be noted: HepG2 viability, ATP luminescence, 72 h; series mostly up to 26 µM.
On to `C[C@@H]1CN([C@H](C)CO)C(=O)c2cc(NC(=O)CCCN(C)C)ccc2O[C@H]1CN(C)Cc1ccc(-c2ccccc2)cc1`, for which the outcome was inactive.

Regarding `C[C@H](CO)N1C[C@H](C)[C@@H](CN(C)Cc2ccc(-c3ccccc3)cc2)Oc2ccc(NC(=O)CCCN(C)C)cc2C1=O`, the outcome was inactive.

Regarding `C[C@@H]1CN([C@H](C)CO)C(=O)c2cc(NC(=O)C3CCCCC3)ccc2O[C@H]1CN(C)Cc1ccc(-c2ccccc2)cc1`, the compound was classed as inactive.

Turning to `C[C@H](O)C#Cc1ccc2c(c1)O[C@H](CN(C)C)[C@H](C)CN([C@@H](C)CO)S2(=O)=O`, the call was inactive.

With `CCc1nc2c(OCCc3cccc(OC)c3)cccn2c1N(C)C(=O)c1ccc(C)cc1`, the result was inactive.

On to `Cc1ccc(CS(=O)Cc2ccc(C(=O)NC3CCCC(C)C3C)o2)cc1` (stereo unspecified), for which the compound was classed as inactive.

`CCCCOc1ccc(C(C)NC(=O)C2CCCN(S(=O)(=O)CCC)C2)cc1` (stereo unspecified): the call was inactive.

Consider `O=C(Nc1ccccc1F)N1C[C@H]2[C@@H](c3ccccc31)[C@@H](CO)N2C(=O)C1CC1`, for which the outcome was inactive.

For `CO[C@H]1CN(C)C(=O)c2cc(NC(C)=O)ccc2OC[C@@H](C)N(C(=O)CN2CCOCC2)C[C@H]1C`, the call was inactive.

Take `C[C@H](CO)N1C[C@H](C)[C@H](CN(C)C(=O)Nc2cccc3ccccc23)Oc2c(NC(=O)Nc3ccc(C(F)(F)F)cc3)cccc2C1=O`: the compound was called inactive.

`CC1(C)Cc2c(C#N)c(SCC(=O)c3ccccc3)nc(N3CCOCC3)c2CS1`: the compound was called inactive.

`Cc1ccc(-c2nc3ncccc3o2)cc1NC(=O)c1ccco1`: the outcome was inactive.

With `CN(C)C(=O)c1ccc(-c2ccc3c(c2)[C@H]2[C@H](CCN2C(=O)c2ccc(F)cc2)[C@H](CO)N3C)cc1`, the compound was called inactive.

Take `CC(C)NC(=O)N(C)C[C@H]1Oc2ccc(NC(=O)CCN3CCOCC3)cc2C(=O)N([C@H](C)CO)C[C@@H]1C`: the compound was classed as inactive.

As to `C[C@@H]1CN([C@H](C)CO)C(=O)c2cc(-c3ccccc3)cnc2O[C@H]1CN(C)Cc1ccccc1`, the compound was called inactive.

For the compound `Cc1oc2ccc(O)cc2c1C(=O)c1ccc(Br)cc1`, the call was inactive.

Consider `COCC(=O)Nc1ccc2c(c1)C(=O)N(C)[C@@H]1CC[C@@H](CC(=O)NCc3ccccc3Cl)O[C@H]1CO2`, for which the outcome was inactive.

In the case of `CN1c2ccc(-c3ccccc3)cc2[C@H]2[C@H](CCN2C(=O)CN2CCOCC2)[C@@H]1CO`, the outcome was inactive.

In the case of `CC(C)(C)c1cc(Cl)c(O)c(NC(=S)NC(=O)c2cccnc2)c1`, the compound was classed as inactive.

As for `CN1c2ccc(-c3ccccc3)cc2[C@H]2[C@H](CCN2C(=O)CN2CCOCC2)[C@H]1CO`, the compound was called inactive.

With `COc1cccc(S(=O)(=O)N2CC[C@@H]3[C@H]2c2cc(-c4ccc(C#N)cc4)ccc2N[C@@H]3CO)c1`, the result was inactive.

The values above are taken from PubChem BioAssay AID1053118 (Broad Institute, 2014).
